From PubChem BioAssay (NCATS)
Results filed as inconclusive are left out. Active and inactive are the calls of the source. Calls come from the whole dose curve; as a rule, active = well fitted cell-killing curve with a large enough effect; inconclusive = small, poorly fitted or top-dose-only effect, or effect the other way; inactive = flat fitted curve, though single readings scatter.

Tests used:
Assay in all cases: Primary qHTS to identify gynecologic anti-cancer compounds using libraries of approved drugs and bioactive compounds (AID 1345084); note: nearly all actives have a fitted effect of over 55% in size
Details in all cases: Gynecologic cancer cell panel viability, ATPlite luminescence, 48 h; series mostly up to 57.5 µM
PA-1 = tested on: PA-1
Procedure, shortened: (§1)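 Five-point cytotoxicity, 48 h drug exposure at 37 C, 5% CO2, on cells seeded 16 h beforehand. ATP content read by ATPlite luminescence.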

SKOV3 = tested on: SKOV3
Procedure, shortened: as §1

Tov-21-G = tested on: Tov-21-G
Procedure, shortened: as §1

Tov112D = tested on: Tov112D
Procedure, shortened: as §1
% is set by controls: 0 for no effect and ±100 for the full control effect.

O=C(O)c1ccccc1NCCc1ccccc1
inactive: Potency (PA-1) | Potency (SKOV3) | Potency (Tov-21-G) | Potency (Tov112D)

CC1(C)CC2C(C1)C(C)(O)C13CC1(COC3=O)C2O (stereo unspecified)
inactive: Potency (PA-1) | Potency (SKOV3) | Potency (Tov-21-G) | Potency (Tov112D)

CC12CCC(=O)C=C1C(O)CC1C2C(O)CC2(C)C1CC[C@]2(O)C(=O)CO (stereo partly specified)
inactive: activity change, negative = cytotoxicity (PA-1) -1.22% [at 11.6 µM] | activity change, negative = cytotoxicity (SKOV3) -0.607% [at 11.6 µM] | activity change, negative = cytotoxicity (Tov-21-G) -3.93% [at 11.6 µM] | activity change, negative = cytotoxicity (Tov112D) 12.3% [at 11.6 µM]

CC1=CC2C(CC1OC1OC(CO)C(O)C(O)C1O)C(C)CC(=O)C2C(C)C (stereo unspecified)
inactive: Potency (PA-1) | Potency (SKOV3) | Potency (Tov-21-G) | Potency (Tov112D)

C=C1C[C@]23C[C@H]1CC[C@H]2C1=C[C@H]2OC(=O)[C@@](C)([C@H]1[C@@H]3C(=O)O)[C@H]2O
inactive: Potency (PA-1) | Potency (SKOV3) | Potency (Tov-21-G) | Potency (Tov112D)

CC(C)=CCC[C@](C)(O)[C@H]1CC[C@]2(C)[C@@H]1[C@H](O)CC1[C@@]3(C)CC[C@H](O)C(C)(C)C3[C@@H](O[C@@H]3O[C@H](CO)[C@@H](O)[C@H](O)[C@H]3O[C@@H]3OC[C@@H](O)[C@H](O)[C@H]3O)C[C@]12C (stereo partly specified)
inactive: Potency (PA-1) | Potency (SKOV3) | Potency (Tov-21-G) | Potency (Tov112D)

C[C@H](CCC(=O)O)[C@H]1CC[C@H]2[C@@H]3C[C@H](O)[C@@H]4C[C@H](O)CC[C@]4(C)[C@H]3CC[C@]12C
inactive: Potency (PA-1) | Potency (SKOV3) | Potency (Tov-21-G) | Potency (Tov112D)

COc1ccccc1NC(=O)OCC1CCN(C(=O)OC(C)(C)C)CC1
inactive: Potency (PA-1) | Potency (SKOV3) | Potency (Tov-21-G) | Potency (Tov112D)

CC(C)(O[C@@H]1O[C@H](CO)[C@@H](O)[C@H](O)[C@H]1O)C(OC(=O)/C=C\c1ccc(O)cc1)C(=O)OCc1ccc(O[C@@H]2O[C@H](CO)[C@@H](O)[C@H](O)[C@H]2O)cc1 (stereo partly specified)
inactive: Potency (PA-1) | Potency (SKOV3) | Potency (Tov-21-G) | Potency (Tov112D)

CC(C)=CCC/C(C)=C/CO[C@@H]1O[C@H](CO)[C@@H](OC(=O)/C=C/c2ccc(O)cc2)[C@H](O[C@@H]2O[C@@H](C)[C@H](O)[C@@H](O)[C@H]2O)[C@H]1O
inactive: Potency (PA-1) | Potency (SKOV3) | Potency (Tov-21-G) | Potency (Tov112D)

CC1CCCCN1S(=O)(=O)c1ccc(N2CCCC2=O)cc1 (stereo unspecified)
inactive: Potency (PA-1) | Potency (SKOV3) | Potency (Tov-21-G) | Potency (Tov112D)

COC(=O)CC(O)C1OC(c2ccccc2)C(O)C1O (stereo unspecified)
inactive: Potency (PA-1) | Potency (SKOV3) | Potency (Tov-21-G) | Potency (Tov112D)

O=C(O)[C@H](Cc1ccc(Nc2nccc3ccncc23)cc1)NC1=C(Br)C(=O)C12CCCCC2
inactive: Potency (PA-1) | Potency (SKOV3) | Potency (Tov-21-G) | Potency (Tov112D)

COc1ccc(C2(O)c3ccccc3NC(=O)C2O)cc1 (stereo unspecified)
inactive: Potency (PA-1) | Potency (SKOV3) | Potency (Tov-21-G) | Potency (Tov112D)

O=C(O)c1cccc(S(=O)(=O)N2CCc3ccccc3C2)c1
inactive: Potency (PA-1) | Potency (SKOV3) | Potency (Tov-21-G) | Potency (Tov112D)

COC(=O)C1=COC(O[C@@H]2O[C@H](CO)[C@@H](O)[C@H](O)[C@H]2O)[C@H]2[C@@H]1[C@H](OC(=O)CCc1ccc(O)cc1)C[C@]2(C)O (stereo partly specified)
inactive: Potency (PA-1) | Potency (SKOV3) | Potency (Tov-21-G) | Potency (Tov112D)

COC(=O)c1ccc(OC(CO)C(O)c2ccc(O)c(OC)c2)c(OC)c1 (stereo unspecified)
inactive: Potency (PA-1) | Potency (SKOV3) | Potency (Tov-21-G) | Potency (Tov112D)

CC/C=C\CCO[C@@H]1O[C@H](CO)[C@@H](O)[C@H](O)[C@H]1O
inactive: Potency (PA-1) | Potency (SKOV3) | Potency (Tov-21-G) | Potency (Tov112D)

COc1ccc(Cl)c(Nc2nc3ccccc3nc2NS(=O)(=O)c2cccc(NC(=O)C(C)(C)N)c2)c1
inactive: Potency (PA-1) | Potency (SKOV3) | Potency (Tov-21-G) | Potency (Tov112D)

CC1(C)CC[C@]2(C(=O)O)CC[C@]3(C)C(=CCC4[C@@]5(C)CC[C@H](O[C@@H]6O[C@H](CO)[C@@H](O)[C@H](O)[C@H]6O[C@@H]6O[C@H](CO)[C@@H](O)[C@H](O)[C@H]6O)[C@@](C)(CO)C5CC[C@]43C)[C@@H]2C1 (stereo partly specified)
inactive: Potency (PA-1) | Potency (SKOV3) | Potency (Tov-21-G) | Potency (Tov112D)

CC1CCN(C(=O)CC#N)CC1N(C)c1ncnc2[nH]ccc12 (stereo unspecified)
inactive: Potency (PA-1) | Potency (SKOV3) | Potency (Tov-21-G) | Potency (Tov112D)

CC(C)C(CO)Nc1nc(Nc2ccc(C(=O)O)c(Cl)c2)c2ncn(C(C)C)c2n1 (stereo unspecified)
inactive: Potency (PA-1) | Potency (SKOV3) | Potency (Tov-21-G) | Potency (Tov112D)

CCC(C)/C=C(C)/C=C/c1cc2c(cn1)C(=O)C(C)(OC(C)=O)C(O)=C2Cl (stereo unspecified)
inactive: Potency (PA-1) | Potency (SKOV3) | Potency (Tov-21-G) | Potency (Tov112D)

COc1cc(C)c(C(=O)Oc2cc(C)c(C(=O)Oc3cc(C)c(C(=O)NC(C)C(=O)O)c(O)c3)c(O[C@@H]3O[C@H](CO)[C@@H](O)[C@H](O)[C@H]3OC(C)=O)c2)c(OC)c1 (stereo partly specified)
inactive: Potency (PA-1) | Potency (SKOV3) | Potency (Tov-21-G) | Potency (Tov112D)
